Test results published in PubChem BioAssay.
Activity calls are given as the source filed them.

Key:
Albumin (Bos taurus) = Albumin (Bos taurus) (UniProt P02769); test: compounds binding labelled BSA control protein – biochemical, small-molecule microarray, Alexa647 label, 635/667 nm fluorescence, artefact control for SMM control protein annotation, profiling panel (AID 1118); settings: BSA-A647 binding, fluorescence 635 nm, higher = more signal;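 also: score merges 667 nm emission intensity and signal-to-noise per printed compound spot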
Chain of Albumin (Bos taurus) (P02769 whole entry, looked up): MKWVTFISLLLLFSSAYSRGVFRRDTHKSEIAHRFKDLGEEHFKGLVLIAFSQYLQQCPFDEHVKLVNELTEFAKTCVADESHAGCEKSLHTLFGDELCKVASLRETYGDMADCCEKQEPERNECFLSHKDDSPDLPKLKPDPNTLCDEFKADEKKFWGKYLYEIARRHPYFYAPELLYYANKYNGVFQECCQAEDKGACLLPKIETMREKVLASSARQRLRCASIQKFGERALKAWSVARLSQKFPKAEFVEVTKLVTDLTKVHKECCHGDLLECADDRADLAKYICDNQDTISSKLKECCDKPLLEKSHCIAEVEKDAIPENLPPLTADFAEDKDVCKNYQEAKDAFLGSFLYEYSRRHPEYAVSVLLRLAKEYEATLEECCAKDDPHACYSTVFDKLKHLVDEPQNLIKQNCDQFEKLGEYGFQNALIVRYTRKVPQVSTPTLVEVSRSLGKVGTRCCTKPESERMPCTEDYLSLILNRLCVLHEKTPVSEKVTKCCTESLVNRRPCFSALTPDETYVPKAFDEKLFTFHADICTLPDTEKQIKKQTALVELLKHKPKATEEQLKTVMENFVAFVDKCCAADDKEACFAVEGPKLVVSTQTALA

[1] = probe aXIP binding to arrayed compounds – biochemical, NeuroSMM set, 635/667 nm fluorescence, primary screen (AID 1119); settings: small-molecule microarray, higher = more signal, called active from +8 up or from −8 down;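 also: probe is the protein aXip251-270 applied at 1 µg/mL to compound-printed slides; binding of probe to printed compounds measured as 667 nm fluorescence plus signal to noise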
[2] = probe aNOTCH3 binding on compound microarray – biochemical, small-molecule microarray, 635/667 nm fluorescence, primary screen (AID 1120); settings: higher = more signal;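 also: probe is a biotin-tagged antibody raised against NOTCH3 rather than NOTCH3 protein; score merges spot fluorescence near 667 nm with spot signal to noise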
[3] = probe aNOTCH2 binding on compound microarray – biochemical, small-molecule microarray, 635/667 nm fluorescence, primary screen (AID 1121); settings: higher = more signal;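 also: score merges feature fluorescence read at 667 nm with its signal to noise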
[4] = biological target: Carbonic anhydrase 2 (Homo sapiens) (UniProt P00918); test: compounds binding carbonic anhydrase 2 – biochemical, small-molecule microarray, Alexa647-labelled CAII, profiling panel (AID 1122); settings: CAII-A647 binding fluorescence, higher = more signal
[5] = COS7 lysate on small-molecule microarray, probe aHis, 635 nm (AID 1123); settings: COS7 cell lysate, fluorescence, higher = more signal;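 also: z-score combines 667nm fluorescence intensity with signal-to-noise per printed compound spot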
[6] = probe aLAP1 signal on lysate-treated microarray – cell lysate, small-molecule microarray, COS7 lysate, primary screen (AID 1124); settings: probe aLAP1, fluorescence, higher = more signal;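 also: lysate comes from COS7 cells expressing LAP1 and is applied at 0.3 µg/mL; score merges spot fluorescence near 667 nm with signal-to-noise over triplicate slides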
Sam68 (KHDRBS1) = test: compounds binding KHDRBS1 protein – biochemical, small-molecule microarray, 635 nm fluorescence, primary screen (AID 1125); settings: higher = more signal;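 also: score merges 667 nm channel intensity with signal to noise over triplicate slides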
[7] = system: Chordin-like protein 2 (CHRDL2); test: compounds binding chordin-like 2 – biochemical, small-molecule microarray, 635 nm fluorescence, primary screen (AID 1126); settings: fluorescence 635 nm, higher = more signal;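 also: printed compound slides probed with Chrdl2 protein at 4 µg/mL for 1 h at 4 C; score merges 667 nm emission intensity with signal to noise over three replicate slides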
[8] = biological target: Concanavalin-A (Canavalia ensiformis) (UniProt P02866); test: compounds binding concanavalin A lectin – biochemical, small-molecule microarray, Alexa647 label, 635 nm, artefact control for SMM control protein annotation, primary screen (AID 1127); settings: ConA-A647 binding fluorescence, higher = more signal;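 also: z combines 667 nm emission intensity with signal-to-noise across three replicate slides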
Chain of Concanavalin-A (Canavalia ensiformis) (P02866 whole entry, looked up): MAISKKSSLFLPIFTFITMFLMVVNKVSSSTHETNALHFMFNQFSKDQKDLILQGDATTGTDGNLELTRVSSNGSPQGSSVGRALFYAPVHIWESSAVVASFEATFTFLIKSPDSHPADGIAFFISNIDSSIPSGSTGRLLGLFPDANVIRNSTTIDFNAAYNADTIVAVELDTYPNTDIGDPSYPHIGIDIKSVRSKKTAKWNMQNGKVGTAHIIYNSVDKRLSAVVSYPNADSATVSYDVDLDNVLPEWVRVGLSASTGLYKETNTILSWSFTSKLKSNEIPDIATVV

[9] = compounds binding Alexa647 anti-His antibody – biochemical, small-molecule microarray, 635 nm fluorescence, artefact control for SMM control protein annotation, primary screen (AID 1128); settings: higher = more signal;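 also: score merges feature fluorescence with signal-to-noise for each printed compound spot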
[10] = system: Human papillomavirus type 1a E7 protein (residues 1-88); test: HPV1a E7 small-molecule binders, primary screen, biochemical, small-molecule microarray, residues 1-88, 635 nm (AID 1129); settings: small-molecule microarray binding, fluorescence 635 nm; higher = more signal
[11] = biological target: Focal adhesion kinase 1 (Homo sapiens) (UniProt Q05397); test: PTK2 protein binding on printed compound slides – biochemical, small-molecule microarray, 635/667 nm fluorescence, BSA, DTT, primary screen (AID 1130); settings: 635 nm fluorescence, higher = more signal;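 also: composite of spot emission at 667 nm and signal to noise over triplicate slides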
Chain of Focal adhesion kinase 1 (Homo sapiens) (Q05397 whole entry, looked up): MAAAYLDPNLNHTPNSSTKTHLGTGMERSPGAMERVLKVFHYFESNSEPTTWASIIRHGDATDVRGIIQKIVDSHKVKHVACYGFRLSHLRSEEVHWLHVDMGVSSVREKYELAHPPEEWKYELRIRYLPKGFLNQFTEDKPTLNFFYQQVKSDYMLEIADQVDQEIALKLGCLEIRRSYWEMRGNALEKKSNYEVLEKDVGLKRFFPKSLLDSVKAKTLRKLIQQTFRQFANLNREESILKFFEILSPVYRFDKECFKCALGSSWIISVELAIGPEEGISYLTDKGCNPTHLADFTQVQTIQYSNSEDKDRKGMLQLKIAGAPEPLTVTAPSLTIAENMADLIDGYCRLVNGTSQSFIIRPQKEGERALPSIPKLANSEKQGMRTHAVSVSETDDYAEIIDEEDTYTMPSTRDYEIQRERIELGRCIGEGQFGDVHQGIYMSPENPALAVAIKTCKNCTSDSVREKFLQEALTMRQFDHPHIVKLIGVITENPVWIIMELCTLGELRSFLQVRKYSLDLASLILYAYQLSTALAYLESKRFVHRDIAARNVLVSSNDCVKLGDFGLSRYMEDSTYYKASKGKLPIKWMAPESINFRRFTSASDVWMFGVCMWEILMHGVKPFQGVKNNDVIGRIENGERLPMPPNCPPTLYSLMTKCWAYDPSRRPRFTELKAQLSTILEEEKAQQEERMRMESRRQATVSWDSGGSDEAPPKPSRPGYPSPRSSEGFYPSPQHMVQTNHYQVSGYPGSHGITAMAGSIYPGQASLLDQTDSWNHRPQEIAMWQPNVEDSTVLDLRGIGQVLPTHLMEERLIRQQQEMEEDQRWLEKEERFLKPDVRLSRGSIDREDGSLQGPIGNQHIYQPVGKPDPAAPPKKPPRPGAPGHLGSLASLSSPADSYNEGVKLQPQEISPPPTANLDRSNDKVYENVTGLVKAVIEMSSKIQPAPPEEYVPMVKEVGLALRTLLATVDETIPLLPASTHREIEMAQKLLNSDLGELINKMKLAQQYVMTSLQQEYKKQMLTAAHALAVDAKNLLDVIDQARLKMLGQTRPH

[12] = system: Fibrinogen (Alexa647-labelled); test: Alexa647-fibrinogen binding to printed small molecules – biochemical, small-molecule microarray, 635/667 nm fluorescence, artefact control for SMM control-protein annotation, profiling panel (AID 1131); settings: fibrinogen-A647 binding fluorescence, higher = more signal;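 also: z-score merges 667 nm fluorescence with per-spot signal-to-noise over triplicate slides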
[13] = biological target: Follistatin (Homo sapiens) (UniProt P19883); test: FST protein binding to printed compounds – biochemical, small-molecule microarray, 635/667 nm fluorescence, primary screen (AID 1132); settings: 635 nm fluorescence, higher = more signal
Chain of Follistatin (Homo sapiens) (P19883 whole entry, looked up): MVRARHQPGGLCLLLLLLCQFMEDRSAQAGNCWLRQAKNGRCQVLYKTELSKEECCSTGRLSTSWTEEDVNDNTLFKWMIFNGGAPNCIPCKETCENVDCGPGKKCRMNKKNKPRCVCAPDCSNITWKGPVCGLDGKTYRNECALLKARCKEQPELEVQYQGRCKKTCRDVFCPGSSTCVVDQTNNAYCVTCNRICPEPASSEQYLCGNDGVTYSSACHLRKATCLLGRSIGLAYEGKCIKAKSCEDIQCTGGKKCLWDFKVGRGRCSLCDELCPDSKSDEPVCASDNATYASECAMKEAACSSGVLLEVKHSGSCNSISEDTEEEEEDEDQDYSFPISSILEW

[14] = biological target: Fibroblast growth factor 2 (Homo sapiens) (UniProt P09038); test: basic fibroblast growth factor binding to printed compounds – biochemical, small-molecule microarray, 635/667 nm fluorescence, primary screen (AID 1133); settings: FGF2, fluorescence 635/667, higher = more signal
Chain of Fibroblast growth factor 2 (Homo sapiens) (P09038 whole entry, looked up): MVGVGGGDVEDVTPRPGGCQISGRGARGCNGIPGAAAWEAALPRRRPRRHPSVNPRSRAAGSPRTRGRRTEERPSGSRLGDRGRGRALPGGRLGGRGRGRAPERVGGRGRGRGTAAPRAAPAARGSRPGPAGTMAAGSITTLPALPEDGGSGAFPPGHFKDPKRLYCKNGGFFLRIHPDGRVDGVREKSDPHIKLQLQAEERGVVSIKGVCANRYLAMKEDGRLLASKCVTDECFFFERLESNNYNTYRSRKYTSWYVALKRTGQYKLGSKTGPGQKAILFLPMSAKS

[15] = JC-1 mitochondrial potential readout, lung cancer cells – cell-based, A549, JC-1 fluorescence, basal, 24 h, 100 nL, profiling panel (AID 1138); settings: higher = more signal;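 also: A549 lung adenocarcinoma cells under basal conditions with no added stimulus; test concentration not given here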
Lefty1 = Lefty1 protein binding to printed compounds – biochemical, small-molecule microarray, 635/667 nm fluorescence, primary screen (AID 1139); settings: fluorescence 635/667, higher = more signal
[16] = system: wheat germ agglutinin (Triticum aestivum), Alexa647-labelled; test: Alexa647-WGA lectin binding to printed small molecules – biochemical, small-molecule microarray, 635/667 nm fluorescence, artefact control for SMM control-protein annotation, profiling panel (AID 1140); settings: WGA-A647 binding, 635 nm fluorescence, higher = more signal;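 also: score merges 667 nm feature emission with signal to noise over triplicate slides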
[17] = biological target: Luciferin 4-monooxygenase (Photinus pyralis) (UniProt P08659); test: inhibition of purified Photinus pyralis luciferase – biochemical, luminescence, purified enzyme, 2006 set, primary screen (AID 1141); settings: purified firefly luciferase, SteadyGlo luminescence, 30 min; higher = more signal, called active from +8 up or from −8 down;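 also: cell-free assay with purified firefly luciferase at 100 ng per well in PBS; test concentration not given here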
Chain of Luciferin 4-monooxygenase (Photinus pyralis) (P08659 whole entry, looked up): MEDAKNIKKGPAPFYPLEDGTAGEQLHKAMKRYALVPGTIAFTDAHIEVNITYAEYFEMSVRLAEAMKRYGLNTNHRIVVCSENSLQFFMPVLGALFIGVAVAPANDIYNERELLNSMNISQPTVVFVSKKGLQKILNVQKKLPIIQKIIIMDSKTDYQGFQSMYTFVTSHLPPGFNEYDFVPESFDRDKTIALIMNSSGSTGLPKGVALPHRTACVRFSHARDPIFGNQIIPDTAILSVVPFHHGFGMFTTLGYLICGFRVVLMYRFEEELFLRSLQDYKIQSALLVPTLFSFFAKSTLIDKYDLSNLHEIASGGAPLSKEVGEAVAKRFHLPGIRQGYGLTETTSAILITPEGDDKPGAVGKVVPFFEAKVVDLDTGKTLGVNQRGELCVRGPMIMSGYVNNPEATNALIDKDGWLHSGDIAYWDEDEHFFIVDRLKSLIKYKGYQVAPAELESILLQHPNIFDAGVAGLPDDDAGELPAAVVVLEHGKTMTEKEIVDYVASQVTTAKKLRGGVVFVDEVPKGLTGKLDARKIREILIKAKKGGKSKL

Row | SMILES | composite z-score (Albumin (Bos taurus)) | composite Z-score [1] | composite z-score [2] | composite z-score [3] | composite z-score [4] | composite z-score [5] | composite z-score [6] | composite z-score (Sam68 (KHDRBS1)) | composite z-score [7] | composite z-score [8] | composite z-score [9] | composite z-score [10] | composite z-score [11] | composite z-score [12] | composite z-score [13] | composite z-score [14] | z-score [15] | composite z-score (Lefty1) | composite z-score [16] | z-score [17]
1 | O=C1C[C@@](C(=O)NCc2ccccc2)(c2ccc([N+](=O)[O-])cc2)[C@@H](c2ccc(CO)cc2)N1C1CCCCC1 | -0.77 | 1.06 (inactive) | 0.14 | 0.0847 | 0.317 | 2.89 | 1.76 | 1.03 | 0.575 | 1.07 | 1.25 | 1.15 | 1.02 | 0.955 | 1.12 | 1.05 | 0.966 | 0.294 | 0.706 | -0.238 (inactive)
2 | O=C1C2C=CC(C(O)C3CCCCC3)N(n3cnnc3)C2C(=O)N1Cc1ccccc1 (stereo not given) | 0.835 | 0.288 (inactive) | 0.341 | -0.0527 | 0.597 | 2.23 | 0.343 | 1.29 | -0.0651 | 0.698 | -0.526 | 1.17 | 0.377 | 0.983 | 1.26 | 0.287 | -1.96 | 1.27 | 1.26 | 1.54 (inactive)
3 | O=C(NCCN1CCOCC1)[C@@H]1c2ccccc2C(=O)N(Cc2ccc(OC(F)(F)F)cc2)[C@H]1c1ccc(CO)cc1 | 0.816 | -0.265 (inactive) | -0.0976 | -0.0429 | 0.761 | 1.64 | -0.195 | 0.686 | -1.49 | -0.159 | 1.97 | 0.292 | 0.022 | -0.419 | 0.0596 | -1.23 | 2.22 | -0.332 | -0.109 | -0.408 (inactive)
4 | CC(=O)OCC1C2CC[C@H]3C(OCc4ccc(F)cc4C(F)(F)F)OC[C@]4(C)[C@H]3C2=C(CN4C(=O)OC(C)(C)C)[C@H](C)C1COC(C)=O (stereo not given in full) | 0.349 | -0.342 (inactive) | 0.16 | 0.117 | 0.807 | 0.826 | 0.95 | 0.0524 | -1.86 | 1.12 | 1.14 | -0.267 | 0.0527 | 0.783 | -0.603 | -1.66 | 1.71 | -0.372 | 0.517 | 1.62 (inactive)
5 | CCCC[C@H]1OB(O)C[C@H]2C1=C(COc1ccccc1)C[C@H]1C(=O)C=CC(=O)[C@H]12 | -0.339 | 0.229 (inactive) | -0.0333 | -0.0942 | -0.173 | -0.145 | -0.317 | 0.564 | 0.647 | 0.315 | 0.219 | 0.398 | 0.628 | 0.951 | 1.06 | 0.696 | 1.04 | 1 | 0.22 | -2.36 (inactive)
6 | CCOC(=O)c1cn(C[C@H](Cc2ccccc2)NC(=O)N[C@H](CO)CCc2oc(C(C)=O)c(C(=O)OC)c2C(=O)OC)nn1 | 0.576 | 0.511 (inactive) | 0.269 | -0.123 | 0.443 | 1.57 | 0.131 | 1.3 | 1.17 | 0.883 | 0.0033 | 1.18 | 0.123 | 0.812 | 1.31 | 1.66 | -0.391 | 1.59 | 0.493 | 0.783 (inactive)
7 | CC(C)(C)N1CC=CC23O[C@@H]4C=CCOC(=O)[C@@H]4[C@H]2C(=O)N(CCO)[C@@H]3C1=O (stereo not given in full) | 0.439 | 0.256 (inactive) | -0.446 | -0.196 | 0.671 | 1.95 | -0.719 | -0.738 | -2.63 | -0.634 | 1.6 | -0.539 | -0.747 | -2.09 | -0.262 | -1.36 | 0.257 | -0.0106 | -0.155 | -0.387 (inactive)
8 | C[N+](C)(C)CCCC[C@@H]1NC(=O)[C@@H]2C[C@H](C(=O)NCc3ccc(F)cc3)[C@H](c3ccc(O)cc3)N2C1=O | -0.635 | -0.43 (inactive) | -0.307 | -0.0662 | 0.413 | 0.933 | 0.873 | -0.636 | 0.189 | 0.607 | 0.928 | -0.321 | 0.951 | -0.965 | 1.34 | 1.6 | 0.526 | 0.0338 | -0.3 | -0.41 (inactive)
9 | Cc1ccc(S[C@]2(C(=O)NCC(F)(F)F)CC(=O)N(Cc3ccccc3C(F)(F)F)[C@@H]2c2ccc(CO)cc2)cc1 | -0.0912 | 0.0348 (inactive) | -0.233 | -0.0861 | 0.653 | 1.24 | 1.26 | -0.556 | -1.45 | -0.87 | -0.344 | -0.481 | -1.09 | -0.563 | -1.11 | -0.826 | -0.144 | -1.44 | -0.564 | 0.714 (inactive)
10 | CCOc1cc(C(O)C2C=CC3C(=O)N(c4ccccc4)C(=O)C3N2Nc2ccccc2F)ccc1O (stereo not given) | 0.799 | -0.209 (inactive) | 0.533 | 0.433 | 0.826 | 2.75 | 0.0411 | 0.339 | 0.0988 | 0.666 | 0.532 | 0.316 | -0.0063 | -0.428 | 0.106 | -0.107 | -0.638 | -0.541 | 0.886 | -1.38 (inactive)
11 | CCCN1C(=O)[C@@]2(c3ccc([N+](=O)[O-])cc3)CC(=O)N(CC34CC5CC(CC(C5)C3)C4)[C@@H]2c2ccc(CO)cc21 | 0.391 | -0.316 (inactive) | 0.056 | -0.199 | 0.302 | 0.634 | -0.193 | -0.83 | -0.229 | 0.0674 | -0.0371 | -1.01 | 0.195 | -0.171 | 1.23 | 1.12 | -0.284 | -0.0689 | -0.0176 | -0.366 (inactive)
